# According to ChEMBL document CHEMBL4513216, “Probing the Open Global Health Chemical Diversity Library for Multistage-Active Starting Points for Next-Generation Antimalarials” (ACS Infect Dis, 2020):
# The whole screen tested about 68,000 compounds, of which about 2,700 (4%) showed an effect of 50% or more. Only a selection was taken, and strong results are over-represented in it overall.
# Tested on: Plasmodium berghei
# Assay: Screen against P. berghei liver stage (PbLuc), transformed with Luciferase, at 2uM
# Assay type: functional, HepG2
# Conditions: tested at 2 uM
row,SMILES,INHIBITION [%]
1,COc1cc(S(=O)(=O)N2CCc3ccccc32)cc(C(=O)O)c1OC,12.65
2,CCC(NC(=O)NCc1nncn1CC)c1ccc(OC)cc1 (stereo not given),-53.08
3,CCNC(=O)NC(=O)CN1CCOC(c2cccc(Br)c2)C1 (stereo not given),16.72
4,N#Cc1ccc(SCCOCCO)c(F)c1,53.63
5,N#CCCN(CCC#N)C(=O)CN1CCCC1Cc1cccc(F)c1 (stereo not given),-43.03
6,CCC(O)CNc1ccc(-c2nc(CC(C)C)no2)cn1 (stereo not given),69.71
7,Cc1ccc2cc(C3(O)CCN(C(=O)[C@@H]4CCCCN4)CC3)ccc2n1,53.98
8,Nc1cc2c(nn1)CCN(C(=O)c1cccc3c1OCO3)C2,4.55
9,CCN(Cc1nonc1C)C(=O)c1cc(C(F)(F)F)nn1C,-12.5
10,CC(C)N1CCO[C@H]2CN(C(=O)c3ccsc3)C[C@H]21,65.32
11,O=C(NCCC1=CCCCC1)c1ccc(-n2cccc2)nc1,46.17
12,Cc1cnn(CC(C)NCc2nc(-c3cccs3)no2)c1 (stereo not given),-41.76
13,COC(=O)CNC(=O)c1sccc1N(C)S(=O)(=O)c1ccc(Cl)cc1,3.38
14,CCc1c(C)[nH]c(C(C)(C)N)nc1=O,-33.81
15,NC(=O)c1cnn2c1NCC(CNCC1(c3ccccc3)CCCC1)C2 (stereo not given),-181.66
16,Cn1cccc1CCC(=O)N1CCC2(CC1)c1ccccc1CC2O (stereo not given),-57.12
17,O=C(C1CCCc2[nH]ncc21)N1CCCC1 (stereo not given),-10.01
18,CC(C)=CCN1C[C@@H]2CN(C(=O)c3cnccc3C)C[C@]2(C(=O)O)C1,-9.48
19,CN(C)c1ncc(-c2cc(C(=O)NCCO)n(CC3CC3)c2)cn1,23.53
20,COc1cccc(C2CCN(c3ccc4cc[nH]c4n3)C2)c1OC (stereo not given),87.17
21,O=C1CSC(c2ccc(O)cc2)c2sccc2N1 (stereo not given),17.94
22,Cc1nc(C(=O)N[C@H]2COC[C@@H]2N2CCCCC2)cs1,11.19
23,COc1ccc(COCC(O)CNC(=O)c2ccc(C)c(F)c2)cc1 (stereo not given),-7.11
24,COC(=O)[C@@H](Nc1nc(C2CCCC2)nc2c1cnn2C)[C@@H](C)O,40.4
25,CC(C)(CN1CCC(Cc2cccc(C(=O)O)c2)C1)N1CCOCC1 (stereo not given),-32.96
26,c1cnnc(N2CCCC(NCc3cccc4c3OCO4)C2)c1 (stereo not given),-9.98
27,O=C(c1cccn1Cc1cccs1)N1CCSCC1,69.49

row,SMILES,INHIBITION [%]
1,CCCN(CC)C(=O)c1ncn2c1CN(C)S(=O)(=O)c1ccccc1-2,15.9
2,CCCn1nc2c(cc1=O)CN(CCN1CCCC1=O)CC2,-33.39
3,Cn1cc(C(=O)N2CCOc3ccccc32)ccc1=O,-31.6
4,CS(=O)(=O)NCCNC(=O)Cc1ccc(Br)s1,12.55
5,Cc1ccc(N2CC[C@H]3CN(C(=O)c4ccn(C)n4)C[C@H]3C2)nn1,-32.66
6,O=C(CC1Cn2ncnc2NC1=O)Nc1cccc(C(F)(F)F)c1 (stereo not given),0
7,Cc1nn(C)c(C)c1C(=O)N1CCN(C(=O)CC2CCCCC2)CC1,43.44
8,CNC(=O)C1(CCCc2cccnc2)CCCCN1 (stereo not given),32.95
9,CN1C(=O)C2(CCN(CC3CC3)CC2)c2ccccc21,1.42
10,O=S(=O)(Cc1ccccc1F)NCCCN1CCCCC1,21.18
11,COCCNC(=O)C1(Cc2ccccc2-c2ccncc2)CCOCC1,52.82
12,CSCCc1nc(-c2ccc3c(c2)OCO3)n(C)n1,12.74
13,COc1ccccc1NC(=O)c1[nH]nc(C(C)C)c1Br,-2.93
14,O=C(NCCc1ccccc1Cl)NCC1(O)CCSC1 (stereo not given),-41.73
15,CCc1nccn1CCCNC(=O)c1cnn(-c2ccccc2OC)c1,-9.69
16,COCCN1CCN(Cc2cnc(C)nc2)CC1,17.8
17,c1nc(N2CCCC2)ncc1CN1CCCC(CN2CCCCC2)C1 (stereo not given),52.45
18,FC(F)(F)c1ccc2nc([C@H]3CCN(C4CCC4)C3)[nH]c2c1,2.22
19,CC(C)c1ccc(OCCC(=O)N2CCCC(C(N)=O)C2)cc1 (stereo not given),52.47
20,Cc1ccc(NS(=O)(=O)C=c2[nH]c(=O)n3cccc3c2=O)cc1,-68.56
21,O=C(NCCc1nnc2n1CCC2)NCC1(c2ccccc2)CC1,-1.32
22,CSc1ccc(C)c(C(=O)N2CCCC(n3cncn3)C2)c1 (stereo not given),-1.88
23,NC1(C(=O)N2CCC(c3cc(-c4ccccc4Cl)n[nH]3)CC2)CCC1,54.07
24,COc1ccc(CCN2CCOC(Cn3nc(C)nc3C)C2)cc1 (stereo not given),34.97
25,Cc1nc(CNC(=O)NC2CCCN(c3ncccn3)C2)cs1 (stereo not given),30.96
26,CCCc1n[nH]c(C2CN(CCS(=O)(=O)CC)CCO2)n1 (stereo not given),-5.7
27,CS(=O)(=O)NCCCN1CCCC1c1cccc(Br)c1 (stereo not given),-8.52

row,SMILES,INHIBITION [%]
1,CNC(=O)[C@@H](c1ccccc1OC)N1CCC[C@H]1C(=O)NC(C)(C)C,-1.63
2,Cc1sc(-c2ccco2)nc1C(=O)N(CC1CCOC1)C1CC1 (stereo not given),-33.43
3,COCCCNc1c(C#N)c2c(c3nncn13)CN(C)CC2,52.23
4,CCc1ncc2c(n1)CN(c1nnc(C)c(C)c1C#N)CC2,23.43
5,Cc1nnsc1C(=O)NCc1cccnc1N(C)C,6.17
6,Brc1ccc(NCc2ccc(Cn3ccnc3)cc2)nc1,74.17
7,Cc1nnsc1C(=O)NCCn1ccc(-c2ccncc2)n1,-34.54
8,O=C(Nc1nc(-c2ccccc2)ns1)N1CCC(CO)CC1,7.72
9,CCC(C)N(Cc1ccsc1)C(=O)c1ccc2[nH]nnc2c1 (stereo not given),38.24
10,Cn1nc(-c2ccccc2)cc1[C@H]1CN2CC[C@H]1C[C@@H]2CNS(C)(=O)=O,62.25
11,CNS(=O)(=O)c1cccc(CNc2ncccn2)c1,-18.94
12,CCOCc1cccc(S(=O)(=O)Nc2ncc(C)s2)c1,44.59
13,COCCC(=O)N1CCC(NC(=O)c2cscc2C)CC1,16.72
14,Cc1ccc(-c2nc(C(=O)NCC3CCOC3)cs2)cc1 (stereo not given),49.9
15,CNC(=O)c1nc(COc2c(C)occc2=O)no1,20.19
16,O=C1COc2c(cccc2C(=O)N2CCCC2Cn2cccn2)N1 (stereo not given),24.56
17,Cn1cnnc1C1CCCN(C(=O)NCc2cc[nH]n2)C1 (stereo not given),28.65
18,Cc1cccc(C(=O)N2CC[C@H]3C[C@@H](C)O[C@@H]3C2)n1,1.29
19,O=C(NCc1ccccn1)NCC(O)c1ccccc1C(F)(F)F (stereo not given),-19.62
20,Cn1cc(C(=O)N2CCSc3ccccc32)ccc1=O,50.05
21,CCc1cnc(CN(C(C)=O)C2CCN(CC(=O)N3CCCC3)C2)o1 (stereo not given),75.98
22,COc1cccc(-c2cccc(CN3C[C@H]4CC[C@@H](C3)N(C)C4=O)c2)c1,56.49
23,CS(=O)(=O)CCCC(=O)Nc1cc(Cl)c(Cl)cn1,59.08
24,CCCC(NC(=O)c1cncc(C)c1)c1nnn[nH]1 (stereo not given),-10.41
25,COc1ccc(-n2cnnc2CC2CCNCC2)cc1,-22
26,COc1ccccc1OCc1cc(C(=O)N2CCC(NC(C)=O)C2)n[nH]1 (stereo not given),-49.85
27,CCOc1ncccc1NC(=O)N1CCN(c2cccc(C)c2C)CC1,30.91

row,SMILES,INHIBITION [%]
1,Cc1cccc(C(=O)NCc2ccc(N3CCCCCC3)nc2)n1,-26.87
2,c1ccn(Cc2nnc3n2CCCN(Cc2ccoc2)C3)c1,18.31
3,Cc1nnc(NC(=O)NCc2ccc(F)cc2)s1,-12.41
4,CN(C)c1nc(N)nc(CN2CCC(c3ccccc3)CC2)n1,29.6
5,COc1ccc(C2CCCCCN2S(N)(=O)=O)cc1 (stereo not given),-16.65
6,COCCOCCCNC(=O)c1cc(Cl)cc2cccnc12,-18.52
7,Cc1cc(CCC2CN(Cc3ccccc3C(=O)O)CCO2)ncn1 (stereo not given),0.3
8,CCOC(=O)c1coc(N2CCN(Cc3ccc(C)cc3)C(=O)C2)n1,33.9
9,CCc1ccc(-c2cn3c(C(=O)N[C@H](C(N)=O)[C@@H](C)O)csc3n2)cc1,61.82
10,Cc1noc(C)c1CN1C(=O)[C@@H]2CC[C@H]1CN(Cc1cscn1)C2,-55.91
11,CCC(C)(C)C(=O)Nc1ccc2ccn(CC(=O)NC)c2c1,24.51
12,Cn1nc(Cn2cccn2)c2c1CN(Cc1ccsc1)C2,15.9
13,CN(C)c1nc(N)nc(CN2CCCC2c2cccs2)n1 (stereo not given),-43.18
14,CN(C)S(=O)(=O)N1CCC(c2nnc(C(F)(F)F)o2)CC1,14.97
15,CCc1cnc(N)nc1NC(C)c1ccc(C)c(C)c1 (stereo not given),35.84
16,CCC(C)c1cc(C(=O)N(CC(=O)NC)c2cccc(F)c2)on1 (stereo not given),-7.58
17,CNC(=O)c1cccc(CNC(C)c2ccc(F)cc2N(C)C)c1 (stereo not given),55.25
18,N#Cc1ccc(C(=O)N2CCc3c(COCC4CC4)cncc3C2)cc1,-20.87
19,Cc1cccc(CN2C(=O)C[C@H]3[C@@H]2CCN3Cc2ccccn2)n1,-11.91
20,Cc1nc(NCCC23CCCN2CCC3)cc(C2CCNCC2)n1,50.61
21,CCc1cnc(N2CCc3ncnc(N4CCN(C)CC4)c3CC2)nc1,-64.85
22,CN(C)C(C(=O)NCCn1cccc1)c1cccc(F)c1 (stereo not given),3.58
23,Cc1cc(C)c(CNC(=O)NCc2nnc3n2CCCC3)c(=O)[nH]1,-47.98
24,CCC(c1nc(CC(C)C)nn1-c1ccccn1)n1cccn1 (stereo not given),-72.12
